The source made the active and inactive calls.

For one test, the target named is Albumin (Bos taurus) (UniProt P02769). In words: compounds binding labelled BSA control protein – biochemical, small-molecule microarray, Alexa647 label, 635/667 nm fluorescence, artefact control for SMM control protein annotation, profiling panel (AID 1118).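 Also: score merges 667 nm emission intensity and signal-to-noise per printed compound spot.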 The settings on record: BSA-A647 binding, fluorescence 635 nm, higher = more signal.
Chain of Albumin (Bos taurus) (P02769 whole entry, looked up): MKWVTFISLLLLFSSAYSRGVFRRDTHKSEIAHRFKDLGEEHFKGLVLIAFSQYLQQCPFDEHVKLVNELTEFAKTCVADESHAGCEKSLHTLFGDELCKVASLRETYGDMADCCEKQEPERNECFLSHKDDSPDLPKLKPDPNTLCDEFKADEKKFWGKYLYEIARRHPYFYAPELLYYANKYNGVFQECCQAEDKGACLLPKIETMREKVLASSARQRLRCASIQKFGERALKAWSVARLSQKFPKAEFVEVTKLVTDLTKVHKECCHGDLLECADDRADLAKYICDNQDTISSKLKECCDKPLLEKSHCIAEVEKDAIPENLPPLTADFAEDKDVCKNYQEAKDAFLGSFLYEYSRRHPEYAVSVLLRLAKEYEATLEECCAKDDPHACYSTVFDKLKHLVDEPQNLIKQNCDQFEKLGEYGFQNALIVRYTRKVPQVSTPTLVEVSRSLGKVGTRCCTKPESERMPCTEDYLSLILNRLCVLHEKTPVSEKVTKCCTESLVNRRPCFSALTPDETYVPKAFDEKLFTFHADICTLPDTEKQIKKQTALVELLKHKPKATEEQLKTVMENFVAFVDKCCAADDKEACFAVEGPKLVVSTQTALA
Test [1] is described as follows: probe aXIP binding to arrayed compounds – biochemical, NeuroSMM set, 635/667 nm fluorescence, primary screen (AID 1119).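 Also: probe is the protein aXip251-270 applied at 1 µg/mL to compound-printed slides; binding of probe to printed compounds measured as 667 nm fluorescence plus signal to noise.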 The settings on record: small-molecule microarray, higher = more signal, called active from +8 up or from −8 down.
Test [2] is described as follows: probe aNOTCH3 binding on compound microarray – biochemical, small-molecule microarray, 635/667 nm fluorescence, primary screen (AID 1120).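 Also: probe is a biotin-tagged antibody raised against NOTCH3 rather than NOTCH3 protein; score merges spot fluorescence near 667 nm with spot signal to noise.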 Particulars: higher = more signal.
The nature of test [3]: probe aNOTCH2 binding on compound microarray – biochemical, small-molecule microarray, 635/667 nm fluorescence, primary screen (AID 1121).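 Also: score merges feature fluorescence read at 667 nm with its signal to noise.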 Particulars: higher = more signal.
Test [4] has as its target Carbonic anhydrase 2 (Homo sapiens) (UniProt P00918). Description: compounds binding carbonic anhydrase 2 – biochemical, small-molecule microarray, Alexa647-labelled CAII, profiling panel (AID 1122). Particulars: CAII-A647 binding fluorescence, higher = more signal.
The nature of test [5]: COS7 lysate on small-molecule microarray, probe aHis, 635 nm (AID 1123).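 Also: z-score combines 667nm fluorescence intensity with signal-to-noise per printed compound spot.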 The settings on record: COS7 cell lysate, fluorescence, higher = more signal.
Test [6] in a line: probe aLAP1 signal on lysate-treated microarray – cell lysate, small-molecule microarray, COS7 lysate, primary screen (AID 1124).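 Also: lysate comes from COS7 cells expressing LAP1 and is applied at 0.3 µg/mL; score merges spot fluorescence near 667 nm with signal-to-noise over triplicate slides.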 Particulars: probe aLAP1, fluorescence, higher = more signal.
The test system of another test is Sam68 (KHDRBS1). In words: compounds binding KHDRBS1 protein – biochemical, small-molecule microarray, 635 nm fluorescence, primary screen (AID 1125).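 Also: score merges 667 nm channel intensity with signal to noise over triplicate slides.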 Particulars: higher = more signal.
Test [7] concerns Chordin-like protein 2 (CHRDL2). Description: compounds binding chordin-like 2 – biochemical, small-molecule microarray, 635 nm fluorescence, primary screen (AID 1126).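 Also: printed compound slides probed with Chrdl2 protein at 4 µg/mL for 1 h at 4 C; score merges 667 nm emission intensity with signal to noise over three replicate slides.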 The settings on record: fluorescence 635 nm, higher = more signal.
Test [8] deals with Concanavalin-A (Canavalia ensiformis) (UniProt P02866). Description: compounds binding concanavalin A lectin – biochemical, small-molecule microarray, Alexa647 label, 635 nm, artefact control for SMM control protein annotation, primary screen (AID 1127).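 Also: z combines 667 nm emission intensity with signal-to-noise across three replicate slides.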 The settings on record: ConA-A647 binding fluorescence, higher = more signal.
Chain of Concanavalin-A (Canavalia ensiformis) (P02866 whole entry, looked up): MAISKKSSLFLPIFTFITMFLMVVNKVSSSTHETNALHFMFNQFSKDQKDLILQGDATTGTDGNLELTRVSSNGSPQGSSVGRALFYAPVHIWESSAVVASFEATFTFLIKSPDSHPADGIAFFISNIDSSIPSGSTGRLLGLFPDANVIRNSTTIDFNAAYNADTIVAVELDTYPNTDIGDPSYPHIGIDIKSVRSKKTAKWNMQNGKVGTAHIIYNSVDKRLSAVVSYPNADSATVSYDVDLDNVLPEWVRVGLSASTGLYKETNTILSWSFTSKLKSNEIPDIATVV

With `CN(C)CCCCNC(=O)[C@H]1C[C@H]2C(=O)N3CCC[C@H]3C(=O)N2[C@H]1c1ccc(O)cc1`, the composite z-score in the test with Albumin (Bos taurus) is -0.813; in [2] it was -0.738; in [3], -0.5; in [4], 0.666; in [5] it was 1.44; in [6] it was -0.642. Also, the composite z-score in the test with Sam68 (KHDRBS1) was -1.11; in test [7], 0.0994; in [8], -0.397. Moreover, the composite Z-score in test [1] was 0.11 (inactive).
On to `COCCOC(=O)N1C(=O)[C@@]2(c3cc(C#Cc4ccc(OC)cc4)ccc31)[C@H](C(=O)NC[C@H](O)c1ccccc1)[C@H]1C(=O)O[C@H](c3ccccc3)[C@H](c3ccccc3)N1[C@@H]2c1ccc(O)cc1`, for which the composite z-score in the test with Albumin (Bos taurus) was 0.148; in [2] it was 0.236; in [3] it was -0.154; in [4], 0.441; in test [5], 1.7; in test [6], 1.48. In addition, the values for the composite z-score (with Sam68 (KHDRBS1); in [7]; in [8]) were 1.29, 0.806 and 1.16, respectively. In test [1], the composite Z-score was 0.552 (inactive).
Consider `CN(C)CCCN1C(=O)[C@@]2(c3ccc([N+](=O)[O-])cc3)CC(=O)N(CC34CC5CC(CC(C5)C3)C4)[C@@H]2c2ccc(CO)cc21`, for which the composite z-score was -0.348 with Albumin (Bos taurus); -0.208 in test [2]; -0.0391 in test [3]; 0.76 in [4]; 1.08 in [5]; 0.538 in [6]. Moreover, the composite z-score is 0.503 with Sam68 (KHDRBS1), -0.304 in test [7] and 0.412 in [8]. Moreover, the composite Z-score in test [1] was -0.184 (inactive).
On to `Cc1ccc(S[C@]2(C(=O)NC3CC3)CC(=O)N(Cc3ccccc3Cl)[C@@H]2c2ccc(CO)cc2I)cc1`, for which the composite z-score was 0.257 with Albumin (Bos taurus); -0.0967 in test [2]; -0.0419 in test [3]; 0.68 in [4]; 2.52 in test [5]; 0.944 in [6]. The composite z-score is 1.13 in the test with Sam68 (KHDRBS1), 0.506 in test [7] and 0.904 in test [8]. Further, the composite Z-score in test [1] is 0.331 (inactive).
Turning to `COc1ccc([Si](C)(C)[C@@H]2[C@@H](CCn3cc([C@H](O)c4ccccc4)nn3)O[C@]3(C(=O)N(Cc4ccc(N5CCOC5=O)cc4)c4ccccc43)[C@H]2C)cc1`, the composite z-score with Albumin (Bos taurus) was 0.579; in test [2], 0.165; in test [3], -0.0502; in test [4], 0.0584; in test [5], 0.617; in test [6] it was 0.664. The values for the composite z-score (with Sam68 (KHDRBS1); in test [7]; in [8]) were 1.09, 1.03 and 0.853, respectively. The composite Z-score in [1] is 0.0409 (inactive).
For the molecule `CCOc1cc(C(O)C2C=CC3C(=O)N(C)C(=O)C3N2N2CCCCC2)ccc1O` (stereo not given), the composite z-score with Albumin (Bos taurus) is 0.534; in test [2], 0.135; in test [3], -0.0106; in test [4], 0.709; in [5], 0.733; in test [6], 0.14. Besides, the composite z-score in the test with Sam68 (KHDRBS1) was 0.0667; in [7], 0.278; in test [8] it was 0.852. Moreover, in test [1], the composite Z-score was 0.293 (inactive).
Turning to `O=C1OCC=C[C@H]2OC34C=CCN(Cn5nnc6ccccc65)C(=O)[C@H]3N(CCCCCCO)C(=O)[C@@H]4[C@@H]12` (stereo not given in full), the composite z-score with Albumin (Bos taurus) was -1.02; in test [2] it was -0.165; in test [3], -0.126; in test [4], 0.904; in test [5], 0.718; in [6], 0.79. In addition, the composite z-score in the test on Sam68 (KHDRBS1) was 0.0126; in test [7], -0.743; in test [8], -1.01. In addition, in test [1], the composite Z-score was 0.648 (inactive).
Consider `O=C(CS)NCCCCCCNC(=O)[C@H]1C[C@H]2C(=O)N[C@@H](Cc3ccccc3)C(=O)N2[C@H]1c1cccc(OCCO)c1`, for which the composite z-score is -0.428 with Albumin (Bos taurus); 0.605 in test [2]; -0.084 in test [3]; 0.684 in test [4]; 2.21 in [5]; 0.519 in [6]. Moreover, the results for the composite z-score (with Sam68 (KHDRBS1); in test [7]; in test [8]) were 1.29, 1.24 and 0.892, respectively. Besides, the composite Z-score in test [1] was 0.131 (inactive).
On to `CON(C)C(=O)C=C1C[C@@H](c2cccc(Cl)c2)O[C@@H](c2cccc(Cl)c2)O1`, for which the composite z-score was 0.268 with Albumin (Bos taurus); 0.0897 in test [2]; -0.131 in test [3]; 0.628 in [4]; 0.339 in test [5]; 0.166 in test [6]. Moreover, the composite z-score amounted to 0.474 with Sam68 (KHDRBS1), 0.648 in test [7] and 1.01 in test [8]. Further, the composite Z-score in [1] was 0.294 (inactive).
For the molecule `CCCC=C(CCC)[C@@H](NP(=O)(c1ccccc1)c1ccccc1)c1ccc(C(F)(F)F)cc1`, the composite z-score with Albumin (Bos taurus) was 0.179; in test [2], 0.26; in test [3], 0.0684; in test [4], -0.0457; in test [5] it was 0.442; in [6] it was 0.207. Also, the composite z-score in the test on Sam68 (KHDRBS1) was 1.14; in test [7], -0.13; in [8], -0.482. The composite Z-score in [1] was -0.349 (inactive).
In the case of `CCOC(=O)C[C@H]1[C@H](OC(=O)Cc2ccc3c(c2)OCO3)[C@@H](NC(=O)Cc2ccc(OC)cc2)c2cc(OCCCO)ccc2N1C(=O)c1ccccc1`, the composite z-score was 0.793 in the test with Albumin (Bos taurus); -0.141 in test [2]; -0.0502 in test [3]; 0.461 in [4]; 0.682 in test [5]; -0.0207 in test [6]. Moreover, the composite z-score in the test with Sam68 (KHDRBS1) was 1.01; in test [7] it was -0.353; in test [8], 0.277. The composite Z-score in test [1] was -0.0539 (inactive).
In the case of `CC=CC(O)C1C=CC2C(=O)N(c3ccccc3)C(=O)C2N1Nc1ccccc1` (stereo not given), the composite z-score with Albumin (Bos taurus) came out at 0.867; in [2] it was 0.291; in [3], 0.121; in test [4], 0.681; in test [5], 2.57; in [6], 0.243. The composite z-score with Sam68 (KHDRBS1) stood at 1.29; in test [7] it was 0.25; in test [8], 1.19. Further, in test [1], the composite Z-score was 0.454 (inactive).
As for `O=c1cccc(-c2cccc(Cl)c2)o1`, the composite z-score is 0.271 with Albumin (Bos taurus); -0.0164 in test [2]; -0.161 in test [3]; -0.0655 in test [4]; 0.043 in [5]; 0.275 in [6]. Further, the composite z-score worked out at 0.159 in the test on Sam68 (KHDRBS1), 0.0809 in test [7] and 0.164 in [8]. Also, the composite Z-score in test [1] was 1.25 (inactive).
`O=C(CS)NCCCCCCNC(=O)[C@@H]1C[C@@H]2C(=O)N3CCC[C@H]3C(=O)N2[C@@H]1c1cccc(OCCO)c1`: the composite z-score is 0.848 with Albumin (Bos taurus); -0.225 in test [2]; 0.0063 in [3]; 0.635 in [4]; 2.81 in test [5]; -0.0386 in test [6]. Also, the composite z-score in the test with Sam68 (KHDRBS1) came out at 1.3; in test [7], 0.454; in test [8] it was 1.1. The composite Z-score in test [1] is -0.19 (inactive).

The values above are taken from PubChem BioAssay.
